# According to PubChem BioAssay AID1159580 (chemical genetic matrix, 2015):
# Hit rate of the full screen: of about 5,500 compounds, about 2,000 (36%) were called active. Inconclusive results (about 18%) are left out. The list shows a part of the results. A number with no mark means an inactive call. Rule as the data show it: active = normalized growth mostly below about 0.91 (no sharp cut-off); inconclusive = no clear call, values can overlap the other calls; inactive = mostly above about 0.92.
# Assay: chemical genetic growth profiling, strain panel (AID 1159580);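 also: tested at 20 µM; growth read once vehicle control cultures reached saturation at 30 °C; 1 = growth at the plate median or of vehicle wells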
# Conditions: S. cerevisiae deletion strains, growth OD
# [1] = locus YAL013W, strain DEP1, stronger effect = lower value
# [2] = locus YDR150W, strain NUM1, stronger effect = lower value
# [3] = locus YGR078C, strain PAC10, stronger effect = lower value
# [4] = locus YPL241C, strain CIN2, stronger effect = lower value
# [5] = locus YBR229C, strain ROT2, stronger effect = lower value
# [6] = locus YDL101C, strain DUN1, stronger effect = lower value
# [7] = locus YEL061C, strain CIN8, stronger effect = lower value
# [8] = locus YHR030C, strain SLT2, stronger effect = lower value
# [9] = locus YHR087W, strain rtc3, stronger effect = lower value
# [10] = locus YJR043C, strain POL32, stronger effect = lower value
# [11] = locus YJR075W, strain HOC1, stronger effect = lower value
# [12] = locus YKL190W, strain CNB1, stronger effect = lower value
# [13] = locus YLR039C, strain RIC1, stronger effect = lower value
# [14] = locus YLR058C, strain SHM2 (second series), stronger effect = lower value
# [15] = locus YLR085C, strain ARP6, stronger effect = lower value
# [16] = locus YLR262C, strain YPT6, stronger effect = lower value
# [17] = locus YML094W, strain GIM5, stronger effect = lower value
# [18] = locus YMR219W, strain ESC1, stronger effect = lower value
# [19] = locus YMR263W, strain SAP30, stronger effect = lower value
# [20] = locus YNL153C, strain GIM3, stronger effect = lower value
# [21] = locus YNL298W, strain CLA4 (second series), stronger effect = lower value
# [22] = locus YNL322C, strain KRE1, stronger effect = lower value
# [23] = locus YNR030W, strain Alg12, stronger effect = lower value
# [24] = locus YPL055C, strain LGE1, stronger effect = lower value
# [25] = locus YPR135W, strain CTF4, stronger effect = lower value
compound,measurement,setting,value
O=[N+]([O-])c1ccc2nc(N3CCNCC3)ccc2c1,normalized growth,[1],0.999
same,normalized growth,"locus YAL040C, strain CLN3, stronger effect = lower value",0.985
same,normalized growth,"locus YCL061C, strain MRC1 (second series), stronger effect = lower value",0.995
same,normalized growth,[2],0.994
same,normalized growth,"locus YDR363W, strain ESC2, stronger effect = lower value",1.04
same,normalized growth,"locus YER002W, strain NOP16, stronger effect = lower value",1.01
same,normalized growth,[3],1
same,normalized growth,"locus YMR307W, strain GAS1, stronger effect = lower value",1
same,normalized growth,"locus YNL175C, strain NOP13, stronger effect = lower value",1
same,normalized growth,"locus YNL197C, strain WHI3, stronger effect = lower value",1
same,normalized growth,"locus YNL224C, strain SQS1, stronger effect = lower value",1.01
same,normalized growth,"locus YOR083W, strain WHI5 (second series), stronger effect = lower value",1.01
same,normalized growth,[4],1.01
CC(=O)Nc1cc([N+](=O)[O-])ccc1-n1cc(C)c(C(F)(F)F)n1,normalized growth,[1],0.966
same,normalized growth,[5],0.985
same,normalized growth,"locus YCL061C, strain MRC1, stronger effect = lower value",0.978
same,normalized growth,[6],0.986
same,normalized growth,[2],0.947
same,normalized growth,[7],0.998
same,normalized growth,[3],0.996
same,normalized growth,[8],0.871
same,normalized growth,[9],0.982
same,normalized growth,[10],1
same,normalized growth,[11],0.973
same,normalized growth,[12],0.992
same,normalized growth,[13],0.935
same,normalized growth,[14],0.988
same,normalized growth,[15],0.94
same,normalized growth,[16],0.928
same,normalized growth,[17],0.963
same,normalized growth,[18],0.988
same,normalized growth,[19],0.917
same,normalized growth,[20],0.985
same,normalized growth,[21],0.962
same,normalized growth,[22],0.981
same,normalized growth,[23],0.962
same,normalized growth,[24],0.931
same,normalized growth,[4],1.03
same,normalized growth,[25],0.905
O=[N+]([O-])c1ccc2nsnc2c1,normalized growth,[1],0.836 (active)
same,normalized growth,[5],0.643 (active)
same,normalized growth,[6],0.583 (active)
same,normalized growth,[2],0.825
same,normalized growth,[7],0.626 (active)
same,normalized growth,[3],0.699 (active)
same,normalized growth,"locus YGR229C, strain SMI1, stronger effect = lower value",0.979
same,normalized growth,[8],0.109 (active)
same,normalized growth,[9],0.649 (active)
same,normalized growth,[10],0.828 (active)
same,normalized growth,[11],0.55 (active)
same,normalized growth,[12],0.604 (active)
same,normalized growth,[13],0.795
same,normalized growth,[14],0.824 (active)
same,normalized growth,[15],0.227 (active)
same,normalized growth,[16],0.83
same,normalized growth,[17],0.533 (active)
same,normalized growth,[18],0.833 (active)
same,normalized growth,[19],0.8 (active)
same,normalized growth,"locus YNL128W, strain TEP1, stronger effect = lower value",0.304 (active)
same,normalized growth,[20],0.738 (active)
same,normalized growth,[21],0.361 (active)
same,normalized growth,[22],0.999
same,normalized growth,[23],0.534 (active)
same,normalized growth,"locus YOL006C, strain TOP1, stronger effect = lower value",0.496 (active)
same,normalized growth,[24],0.805 (active)
same,normalized growth,[4],0.286 (active)
same,normalized growth,[25],0.233 (active)
